Experimental data as given in PubChem BioAssay (Tox21).
Records with an inconclusive call do not appear. Active and inactive are the calls of the source. Unless noted, calls follow the shape of the dose curve; as a rule, active = well fitted curve in the direction sought with a large enough effect in the repeat runs; inconclusive = weak or mixed curves; inactive = no such curve, though single readings can be large; an effect the other way counts as inactive or inconclusive.

Experiments:
[1] = qHTS assay to identify small molecule antagonists of the TGF-beta/Smad signaling pathway - cell viability counter screen (AID 1346824); also: nearly all actives have a fitted effect of over 50% in size
Outline: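 SBE-bla HEK 293T cells were plated overnight at 37 C, then given compounds in DMSO plus TGF-beta1 (added as 0.25 ng/mL solution) for 5 hr. After the bla read, CellTiter-Glo was added to the same wells and luminescence read after 30 min at room temperature.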

[2] = qHTS assay to identify small molecule agonists of the TGF-beta/Smad signaling pathway - cell viability counter screen (AID 1346829); also: top concentration of the series differs between compounds; nearly all actives have a fitted effect of over 45% in size
Outline: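 CellTiter-Glo luminescence readout; SBE-bla HEK 293T cells, overnight plating, compound 5 hr at 37 C/5% CO2, then bla substrate 2 hr RT, then CellTiter-Glo 30 min RT.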

[3] = qHTS assay to identify small molecule agonists of the TGF-beta/Smad signaling pathway (AID 1346859; active = well fitted activation curve with a large enough effect in the signal ratio in the repeat runs, not every such curve was filed as active; the % refers to the signal ratio; also: series mostly up to about 77 µM)
Outline: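 Each well held 4,000 SBE-bla HEK 293T cells incubated overnight before compound addition; 5 hr later the cleavable FRET substrate went on for 2 hr at room temperature, and fluorescence was read at two emissions.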

[4] = molecular target: Thyrotropin-releasing hormone receptor (Homo sapiens) (UniProt P34981); test: qHTS assay to identify small molecule antagonists of the thyrotropin-releasing hormone receptor (TRHR) signaling pathway (AID 1346877; active = well fitted inhibition curve with a large enough effect in the repeat runs, not every such curve was filed as active; also: series mostly up to about 51 µM)
Sequence of Thyrotropin-releasing hormone receptor (Homo sapiens) (P34981 whole entry, looked up): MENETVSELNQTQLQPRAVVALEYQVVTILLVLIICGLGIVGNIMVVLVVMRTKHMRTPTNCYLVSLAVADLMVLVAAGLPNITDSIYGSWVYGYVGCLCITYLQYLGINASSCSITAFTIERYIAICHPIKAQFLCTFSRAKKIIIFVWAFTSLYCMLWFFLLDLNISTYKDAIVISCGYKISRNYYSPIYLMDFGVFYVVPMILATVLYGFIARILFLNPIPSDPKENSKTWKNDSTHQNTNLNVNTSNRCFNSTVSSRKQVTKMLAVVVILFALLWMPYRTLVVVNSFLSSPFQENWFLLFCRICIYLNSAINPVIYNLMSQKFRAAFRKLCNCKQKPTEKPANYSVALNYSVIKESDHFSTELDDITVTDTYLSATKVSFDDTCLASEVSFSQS
Outline: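 HEK293/TRHR cells, 18 h, 37 °C; Ca2+ dye 2 h; cpd 5 min RT; TRH 1 nM final; fluorescence read 3 min, 1 s intervals; 15 concs, triplicate.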

[5] = molecular target: Thyrotropin-releasing hormone receptor (Homo sapiens) (UniProt P34981); test: qHTS assay to identify small molecule agonists of the thyrotropin-releasing hormone receptor (TRHR) signaling pathway (AID 1346891; calls by dose curve; also: series mostly up to about 58 µM)
Outline: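 Screening of agonists relied on calcium signalling in HEK293 cells expressing human TRHR: dye loading 2 h at 37 °C preceded compound addition and a 3-min fluorescence time course.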

[6] = Human pregnane X receptor (PXR) small molecule agonists, qHTS cell viability counter screen (AID 1346977); also: nearly all actives have a fitted effect of over 50% in size
Outline: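 Tox21 qHTS format; PXR-Luc HepG2, 2,000/well, charcoal-stripped FBS 5%. Cpd exposure 24hr. Read: CellTiter-Fluor fluorescence, multiplexed with luciferase.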

[7] = Caspase-3/7 induction in CHO-K1 cells by small molecules, qHTS cell viability counter screen (AID 1346979); also: nearly all actives have a fitted effect of over 35% in size
Outline: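 CellTiter-Fluor viability check, qHTS format: wild-type CHO-K1, 16hr compound treatment, 1hr reagent incubation, fluorescence read.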

[8] = Caspase-3/7 induction in CHO-K1 cells by small molecules, qHTS assay (AID 1346980); also: nearly all actives have a fitted effect of over 15% in size
Outline: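 Wild-type cells were seeded at 1,500 per well and settled 5 hr at 37 C, 5% CO2, then exposed to DMSO-dissolved compounds for 17 hr. Caspase-Glo 3/7 reagent was added, and luminescence was read after 30min at room temperature.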

[9] = Caspase-3/7 induction in HepG2 cells by small molecules, qHTS cell viability counter screen (AID 1346981); also: series mostly up to about 92 µM; nearly all actives have a fitted effect of over 30% in size
Outline: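 Fluorescence read-out of live-cell protease activity (CellTiter-Fluor) after 1 hr with reagent. This was measured in the same wells as the caspase-3/7 luminescence, on HepG2 cells exposed to DMSO-dissolved compounds for 16 hr at 37 C.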

[10] = molecular target: Nuclear receptor subfamily 1 group I member 2 (Homo sapiens) (UniProt O75469); test: Human pregnane X receptor (PXR) small molecule agonists, qHTS assay (AID 1346982); also: nearly all actives have a fitted effect of over 35% in size
Sequence of Nuclear receptor subfamily 1 group I member 2 (Homo sapiens) (O75469 whole entry, looked up): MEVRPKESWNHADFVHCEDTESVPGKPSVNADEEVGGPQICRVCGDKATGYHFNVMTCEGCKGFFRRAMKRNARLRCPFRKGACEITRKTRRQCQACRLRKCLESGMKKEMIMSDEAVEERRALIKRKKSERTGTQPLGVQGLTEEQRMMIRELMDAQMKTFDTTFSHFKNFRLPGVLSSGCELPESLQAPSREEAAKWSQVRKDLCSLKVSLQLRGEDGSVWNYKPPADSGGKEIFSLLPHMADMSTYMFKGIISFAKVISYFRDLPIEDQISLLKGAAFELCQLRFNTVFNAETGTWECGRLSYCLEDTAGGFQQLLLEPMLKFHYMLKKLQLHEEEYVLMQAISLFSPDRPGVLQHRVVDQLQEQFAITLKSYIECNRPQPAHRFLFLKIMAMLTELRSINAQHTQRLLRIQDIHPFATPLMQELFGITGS
Outline: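 HepG2 PXR-Luc reporter line, 5% charcoal-stripped FBS; 5 hr pre-incubation, compound (DMSO) 24 hr at 37 C/5% CO2; ONE-Glo 30 min RT; luminescence read-out.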

[11] = molecular target: Nuclear receptor subfamily 1 group I member 2 (Rattus norvegicus) (UniProt Q9R1A7); test: Rat pregnane X receptor (rPXR) activation by small molecules, qHTS assay (AID 1346983); conditions: rPXR luciferase reporter cells, One-Glo luminescence, 24 h; hits give high values; also: nearly all actives have a fitted effect of over 20% in size
Sequence of Nuclear receptor subfamily 1 group I member 2 (Rattus norvegicus) (Q9R1A7 whole entry, looked up): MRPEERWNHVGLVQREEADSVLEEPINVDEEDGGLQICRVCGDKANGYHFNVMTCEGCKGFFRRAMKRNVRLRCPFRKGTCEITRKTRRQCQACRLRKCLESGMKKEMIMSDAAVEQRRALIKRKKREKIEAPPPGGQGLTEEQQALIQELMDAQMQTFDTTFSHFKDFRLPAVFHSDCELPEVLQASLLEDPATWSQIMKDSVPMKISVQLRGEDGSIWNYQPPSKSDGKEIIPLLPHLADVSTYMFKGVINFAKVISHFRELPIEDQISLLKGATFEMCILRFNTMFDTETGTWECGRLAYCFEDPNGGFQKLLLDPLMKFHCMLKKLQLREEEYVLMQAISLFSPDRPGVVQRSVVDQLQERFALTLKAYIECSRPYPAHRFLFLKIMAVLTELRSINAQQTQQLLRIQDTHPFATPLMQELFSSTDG
Outline: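 Cell-based rPXR luciferase reporter assay, 2,000 cells per well, rested 5hr at 37 C before compound addition in DMSO, then 24 hr at 37 C. One-Glo reagent was added and luminescence read after 30 min at room temperature.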

[12] = molecular target: Nuclear receptor subfamily 1 group I member 2 (Homo sapiens) (UniProt O75469); test: CYP3A4 induction through human pregnane X receptor (PXR) by small molecules, qHTS assay (AID 1346984); also: nearly all actives have a fitted effect of over 40% in size
Outline: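 HepG2-derived DPX-2 line carrying PXR plus a CYP3A4-promoter luciferase reporter; cells plated 5 hr, compound-exposed 24 hr at 37C. CYP3A4 activity probed with 3uM (final) Luciferin-IPA for 3hr, then luciferase read after One-Glo.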

[13] = molecular target: Cytochrome P450 2C19 (Homo sapiens) (UniProt P33261); test: Cytochrome P450 Family 2 Subfamily C Member 19 (CYP2C19) small molecule antagonists: luciferase reporter qHTS assay (AID 1671197); also: series mostly up to about 120 µM; nearly all actives have a fitted effect of over 65% in size
Sequence of Cytochrome P450 2C19 (Homo sapiens) (P33261 whole entry, looked up): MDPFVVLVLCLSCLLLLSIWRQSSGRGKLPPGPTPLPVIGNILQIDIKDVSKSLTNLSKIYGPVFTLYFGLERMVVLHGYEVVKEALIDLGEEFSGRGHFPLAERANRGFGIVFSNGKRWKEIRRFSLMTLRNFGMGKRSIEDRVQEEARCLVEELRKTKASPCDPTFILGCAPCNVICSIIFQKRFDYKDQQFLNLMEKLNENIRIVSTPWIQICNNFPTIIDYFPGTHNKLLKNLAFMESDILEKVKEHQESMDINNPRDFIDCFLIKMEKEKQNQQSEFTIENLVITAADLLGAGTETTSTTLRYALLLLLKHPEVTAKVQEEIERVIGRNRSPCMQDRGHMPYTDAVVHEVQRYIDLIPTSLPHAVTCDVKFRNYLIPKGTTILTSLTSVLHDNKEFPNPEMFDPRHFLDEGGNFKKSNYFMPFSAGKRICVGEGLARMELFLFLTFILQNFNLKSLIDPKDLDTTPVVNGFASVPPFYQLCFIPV
Outline: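 Enzyme-substrate mix with proluciferin substrate (P450-Glo CYP2C19 system) preincubated with compounds 10 min at room temperature; NADPH regeneration solution added, 37C for 1 h; detection reagent stops reaction, luminescence read after 20 min. Ketoconazole positive control.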

[14] = molecular target: Cytochrome P450 2C9 (Homo sapiens) (UniProt P11712); test: Cytochrome P450 Family 2 Subfamily C Member 9 (CYP2C9) small molecule antagonists: luciferase reporter qHTS assay (AID 1671198); also: nearly all actives have a fitted effect of over 50% in size; also: potency is read from the fitted curve at half-maximal effect
Sequence of Cytochrome P450 2C9 (Homo sapiens) (P11712 whole entry, looked up): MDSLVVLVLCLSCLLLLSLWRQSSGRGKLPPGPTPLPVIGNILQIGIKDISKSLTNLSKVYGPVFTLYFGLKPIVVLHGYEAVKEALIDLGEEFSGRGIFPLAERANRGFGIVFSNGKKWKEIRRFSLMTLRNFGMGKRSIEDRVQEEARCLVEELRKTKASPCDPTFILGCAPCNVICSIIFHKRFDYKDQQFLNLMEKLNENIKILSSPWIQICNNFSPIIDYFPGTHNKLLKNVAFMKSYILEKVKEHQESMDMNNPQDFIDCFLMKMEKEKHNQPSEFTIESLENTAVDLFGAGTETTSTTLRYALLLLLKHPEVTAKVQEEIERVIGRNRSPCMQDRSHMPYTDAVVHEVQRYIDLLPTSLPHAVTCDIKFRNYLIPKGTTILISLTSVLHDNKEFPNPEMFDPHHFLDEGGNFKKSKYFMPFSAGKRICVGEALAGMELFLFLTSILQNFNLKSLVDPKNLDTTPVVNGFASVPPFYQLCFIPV
Outline: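 CYP2C9 activity was measured with a P450-Glo proluciferin substrate. Enzyme–substrate mix was held with compound for 10 min at room temperature, then NADPH regeneration solution was added for 1 h at 37C. Luciferin product was read as luminescence.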

[15] = molecular target: Cytochrome P450 1A2 (Homo sapiens) (UniProt P05177); test: Cytochrome P450 Family 1 Subfamily A Member 2 (CYP1A2) small molecule antagonists: luciferase reporter qHTS assay (AID 1671199); also: nearly all actives have a fitted effect of over 50% in size; also: potency is read from the fitted curve at half-maximal effect
Sequence of Cytochrome P450 1A2 (Homo sapiens) (P05177 whole entry, looked up): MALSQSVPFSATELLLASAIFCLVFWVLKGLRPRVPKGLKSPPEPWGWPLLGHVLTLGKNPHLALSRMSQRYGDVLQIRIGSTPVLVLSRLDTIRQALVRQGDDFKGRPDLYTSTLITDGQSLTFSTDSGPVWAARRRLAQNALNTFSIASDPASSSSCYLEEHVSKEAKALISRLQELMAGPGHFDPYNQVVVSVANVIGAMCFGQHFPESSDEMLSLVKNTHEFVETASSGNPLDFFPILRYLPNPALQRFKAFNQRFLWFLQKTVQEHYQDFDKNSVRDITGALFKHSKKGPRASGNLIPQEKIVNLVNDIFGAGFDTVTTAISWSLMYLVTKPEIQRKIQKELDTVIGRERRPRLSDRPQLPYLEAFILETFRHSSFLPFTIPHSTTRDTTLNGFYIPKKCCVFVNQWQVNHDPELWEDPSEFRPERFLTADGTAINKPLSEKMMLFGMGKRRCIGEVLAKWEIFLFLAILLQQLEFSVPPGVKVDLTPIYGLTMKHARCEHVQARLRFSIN
Outline: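 Luminescence readout (relative luminescence units) after luciferin detection reagent, 20 min RT. Preceded by 1 h room-temperature CYP1A2 reaction with NADPH regeneration solution following 10 min compound preincubation with enzyme and proluciferin substrate. Furafylline positive control.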

[16] = molecular target: Voltage-gated inwardly rectifying potassium channel KCNH2 (Homo sapiens) (UniProt Q12809); test: Human Ether-a-go-go-Related Gene (hERG) channel small molecule antagonists: fluorescence cell-based qHTS assay (AID 1671200)
Sequence of Voltage-gated inwardly rectifying potassium channel KCNH2 (Homo sapiens) (Q12809 whole entry, looked up): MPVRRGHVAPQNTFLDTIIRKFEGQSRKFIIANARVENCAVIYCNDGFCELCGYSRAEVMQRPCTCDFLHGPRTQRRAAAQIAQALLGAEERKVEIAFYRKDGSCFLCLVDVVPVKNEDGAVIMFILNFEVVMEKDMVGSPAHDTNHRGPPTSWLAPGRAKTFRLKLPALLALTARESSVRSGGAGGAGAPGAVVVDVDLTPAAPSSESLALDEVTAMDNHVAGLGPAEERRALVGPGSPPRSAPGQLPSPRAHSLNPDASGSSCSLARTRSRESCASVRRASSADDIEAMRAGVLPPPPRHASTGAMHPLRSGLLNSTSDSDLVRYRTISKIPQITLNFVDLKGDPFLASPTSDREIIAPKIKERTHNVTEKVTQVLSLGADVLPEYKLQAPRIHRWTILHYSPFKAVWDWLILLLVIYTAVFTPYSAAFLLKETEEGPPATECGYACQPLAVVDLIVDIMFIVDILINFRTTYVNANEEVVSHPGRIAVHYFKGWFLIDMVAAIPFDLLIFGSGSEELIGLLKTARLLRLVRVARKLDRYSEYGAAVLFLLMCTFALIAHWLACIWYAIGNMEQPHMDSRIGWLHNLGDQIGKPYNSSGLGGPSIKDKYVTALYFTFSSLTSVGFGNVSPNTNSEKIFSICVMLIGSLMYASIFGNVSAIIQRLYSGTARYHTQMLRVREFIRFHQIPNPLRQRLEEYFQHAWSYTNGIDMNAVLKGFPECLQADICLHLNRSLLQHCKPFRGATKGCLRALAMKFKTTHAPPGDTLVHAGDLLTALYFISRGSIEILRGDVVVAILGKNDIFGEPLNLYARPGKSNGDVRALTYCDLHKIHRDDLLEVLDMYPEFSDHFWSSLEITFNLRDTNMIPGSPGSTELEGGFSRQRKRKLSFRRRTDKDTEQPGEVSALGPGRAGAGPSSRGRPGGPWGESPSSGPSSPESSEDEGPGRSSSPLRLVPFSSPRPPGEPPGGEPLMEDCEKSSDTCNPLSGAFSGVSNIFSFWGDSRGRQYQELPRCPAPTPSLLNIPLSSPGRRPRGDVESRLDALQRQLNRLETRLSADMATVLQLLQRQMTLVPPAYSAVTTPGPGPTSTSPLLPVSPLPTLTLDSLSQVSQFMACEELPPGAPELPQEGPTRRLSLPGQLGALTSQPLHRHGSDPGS
Outline: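 Kinetic two-minute fluorescence traces, sampled at 1 s, were collected following thallium stimulus of U2OS cells (1000 per well) that had been cultured overnight at 37 C and loaded with FluxOR II.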

[17] = molecular target: Cytochrome P450 3A4 (Homo sapiens) (UniProt P08684); test: Cytochrome P450 Family 3 Subfamily A Member 4 (CYP3A4) small molecule antagonists: luciferase reporter qHTS assay (AID 1671201); also: nearly all actives have a fitted effect of over 50% in size; also: potency is read from the fitted curve at half-maximal effect
Sequence of Cytochrome P450 3A4 (Homo sapiens) (P08684 whole entry, looked up): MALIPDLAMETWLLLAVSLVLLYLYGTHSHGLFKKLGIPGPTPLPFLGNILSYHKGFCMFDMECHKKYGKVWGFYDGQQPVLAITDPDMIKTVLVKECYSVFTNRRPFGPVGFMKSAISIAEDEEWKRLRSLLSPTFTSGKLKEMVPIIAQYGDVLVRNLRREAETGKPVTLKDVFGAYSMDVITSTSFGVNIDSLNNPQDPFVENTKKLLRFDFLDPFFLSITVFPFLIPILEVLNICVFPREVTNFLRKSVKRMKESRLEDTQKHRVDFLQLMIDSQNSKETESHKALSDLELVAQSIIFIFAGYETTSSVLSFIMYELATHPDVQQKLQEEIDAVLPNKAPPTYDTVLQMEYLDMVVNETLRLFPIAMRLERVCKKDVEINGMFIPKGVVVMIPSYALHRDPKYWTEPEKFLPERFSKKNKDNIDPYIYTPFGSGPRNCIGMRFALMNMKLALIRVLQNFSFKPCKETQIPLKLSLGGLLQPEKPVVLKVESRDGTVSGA
Outline: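 Proluciferin-to-luciferin conversion by CYP3A4, NADPH-regenerated, 1 h RT; luminescence read as RLU. Ketoconazole as control.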

[18] = Caspase-3/7 induction in HepG2 cells by small molecules, qHTS assay (AID 1346978); also: nearly all actives have a fitted effect of over 15% in size
Outline: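 Wild-type HepG2 cells (2,000/well) were settled 5 h at 37 C, 5% CO2, then exposed to compounds in DMSO for 17 h. Caspase-3/7 activity was read by luminescence 30 min after adding Caspase-Glo 3/7 reagent at room temperature.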

[19] = molecular target: Cytochrome P450 2D6 (Homo sapiens) (UniProt P10635); test: Cytochrome P450 Family 2 Subfamily D Member 6 (CYP2D6) small molecule antagonists: luciferase reporter qHTS assay (AID 1671196); also: nearly all actives have a fitted effect of over 50% in size; also: potency is read from the fitted curve at half-maximal effect
Sequence of Cytochrome P450 2D6 (Homo sapiens) (P10635 whole entry, looked up): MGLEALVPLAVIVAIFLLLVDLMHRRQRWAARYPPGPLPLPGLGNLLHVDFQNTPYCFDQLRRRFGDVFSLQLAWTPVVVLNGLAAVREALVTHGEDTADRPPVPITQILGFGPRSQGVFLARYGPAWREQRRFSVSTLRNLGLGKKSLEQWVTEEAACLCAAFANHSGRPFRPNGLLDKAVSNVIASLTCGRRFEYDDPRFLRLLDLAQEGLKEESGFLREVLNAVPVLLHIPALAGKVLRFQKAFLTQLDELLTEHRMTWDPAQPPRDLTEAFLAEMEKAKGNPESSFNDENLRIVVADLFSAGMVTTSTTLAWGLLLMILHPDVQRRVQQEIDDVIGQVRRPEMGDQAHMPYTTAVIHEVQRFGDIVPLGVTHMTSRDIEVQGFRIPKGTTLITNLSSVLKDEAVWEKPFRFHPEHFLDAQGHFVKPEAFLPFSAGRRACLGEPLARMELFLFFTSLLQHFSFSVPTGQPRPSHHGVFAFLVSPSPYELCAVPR
Outline: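 Luminogenic proluciferin substrate, CYP2D6 enzyme; 10 min RT preincubation with compound, NADPH regeneration system added, 1 h RT. Stop/detection reagent, 20 min RT, luminescence read (RLU). Signal proportional to CYP activity.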
% is scaled to controls: 0 for no effect and ±100 for the full control effect.

C#CCN[C@@H]1CCc2ccccc21
active: Potency [15] 5.12 µM
inactive: outcome [1] | outcome [2] | outcome [3] | outcome [4] | outcome [5] | outcome [6] | Potency [7] | outcome [8] | outcome [9] | Potency [10] | max activation [11] -3.04% | Potency [12] | Potency [13] | Potency [14] | Potency [16] | Potency [17]

CC/C=C\CCOC(=O)c1ccccc1O
active: Potency [15] 31.7 µM
inactive: outcome [1] | outcome [2] | outcome [3] | outcome [4] | outcome [5] | outcome [6] | outcome [18] | Potency [7] | outcome [8] | outcome [9] | Potency [19] | Potency [17]

CCCCOCC(C)O (centres undefined)
inactive: outcome [1] | outcome [2] | outcome [3] | outcome [4] | outcome [5] | outcome [6] | outcome [18] | Potency [7] | outcome [8] | outcome [9] | Potency [10] | Potency [13] | Potency [15] | Potency [16] | Potency [17]

CC(=O)CC(=O)Nc1ccc(C)cc1C
inactive: outcome [1] | outcome [2] | outcome [3] | outcome [4] | outcome [5] | outcome [6] | outcome [18] | Potency [7] | outcome [8] | outcome [9] | Potency [10] | Potency [16]
active: Potency [15] 15.9 µM

CC(=O)CCc1ccc(OC(C)=O)cc1
inactive: outcome [1] | outcome [2] | outcome [3] | outcome [4] | outcome [5] | outcome [6] | outcome [18] | Potency [7] | outcome [9] | Potency [10] | Potency [19] | Potency [16] | Potency [17]
active: Potency [15] 31.7 µM

CN(C)CCCO[C@@H]1[C@H]2OC(C)(C)O[C@H]2O[C@@H]1C(O)CO (some centres undefined)
inactive: outcome [1] | outcome [2] | outcome [3] | outcome [4] | outcome [5] | outcome [6] | Potency [7] | outcome [8] | outcome [9] | Potency [10] | max activation [11] -3.96% | Potency [12] | Potency [19] | Potency [13] | Potency [14] | Potency [15] | Potency [16] | Potency [17]

O=C=NCC1CCCC(CN=C=O)C1 (centres undefined)
active: Potency [19] 31.7 µM | Potency [14] 10 µM | Potency [17] 2.83 µM
inactive: outcome [1] | outcome [2] | outcome [3] | outcome [4] | outcome [5] | outcome [6] | outcome [18] | Potency [7] | outcome [9] | Potency [15]

N[C@@H](Cc1ccc(O)cc1)C(=O)O
inactive: viability change, negative = cytotoxic [1] -8.39% [at 6.97 µM] | activity change, negative = cytotoxicity [2] 9.15% [at 6.97 µM] | activation [3] 4.2% [at 6.97 µM] | activity, negative = inhibition [4] -2.4% [at 4.65 µM] | activation [5] -0.36% [at 5.23 µM] | activity change, negative = cytotoxicity [6] -1.74% [at 8.39 µM] | activity change, negative = cytotoxicity [7] 1.62% [at 8.39 µM] | caspase-3/7 activation [8] -1.08% [at 8.39 µM] | activity change, negative = cytotoxicity [9] -1.35% [at 8.39 µM] | activation [10] -5.23% [at 8.39 µM] | max activation [11] 3.66%

CCCC(=O)OCCC(C)CCC=C(C)C (centres undefined)
active: Potency [14] 20 µM | Potency [15] 39.9 µM | Potency [17] 4.48 µM
inactive: outcome [1] | outcome [2] | outcome [3] | outcome [4] | outcome [5] | outcome [6] | outcome [18] | Potency [7] | outcome [8] | outcome [9] | Potency [10] | Potency [16]
